Here are results for 11 molecules from PubChem BioAssay.

SMILES strings stand for the structures. Active and inactive are the calls of the source. Unless noted, the rule behind the calls is not given here.

Experiment [1] can be described thus: liver-stage malaria parasite load reduction – cell-based, known kinase inhibitor set, luminescence, hepatoma host viability (AID 624392).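 Note: infected cells incubated roughly two days before readout.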 The following applies: Plasmodium liver stage in hepatoma cells, luciferase luminescence, concentration not given here; liver cell % of control: measured here: host liver cell viability; parasite % of control: stronger effect = lower value.

Experiment [2] is described as follows: altered dexamethasone sensitivity, NF-kB reporter, cell-based, luciferase, IL-1B stimulus (AID 624486).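 For percent of negative control (+Dex): 100% = mean signal of vehicle control wells on the plate.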 The following applies: IL-1B + dexamethasone, luminescence; percent of negative control (+Dex): actives lie on both sides, concentration not given here; z-score: measured here: IL-1B alone, no Dex.
Experiment [3] is described as follows: C. elegans survival during P. aeruginosa infection – whole organism (AID 651566).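 Note: tested at 14 µM; sign flipped so higher z means a lower ratio.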 The note with it: C. elegans killed by P. aeruginosa, survival ratio.
Experiment [4] can be described thus: pro-inflammatory signaling induction in mouse macrophages – cell-based, murine, luminescence (AID 652131). The note with it: murine macrophage pro-inflammatory reporter, stronger effect = higher value.
Experiment [5] addresses Cellular tumor antigen p53 (Homo sapiens) (UniProt P04637). Put plainly: GFP-p53 level modulators in HPV16+ cells – imaging, known kinase inhibitor set, EGFP/DsRed ratio (AID 1053116).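 Note: cells exposed to compounds for 24 h at 37 °C before reading.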 The note with it: GFP-p53 stability, stronger effect = higher value; EGFP object count: measured here: GFP-p53 positive objects count.
Experiment [6] is described as follows: inducers of IRF3 signaling, differentiated THP-1 – cell-based, PMA-stimulated THP-1, luminescence (AID 1053176). The note with it: PMA-differentiated THP-1, IRF3 reporter luminescence; stronger effect = higher value.
Experiment [7] is described as follows: MELAS cybrid and Rieske KO viability enhancers – cell-based, MELAS cybrids, Rieske KO mouse fibroblasts, CellTiter-Glo, primary screen (AID 1508586;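 active = mean z-score across replicates of 1.96 or higher in either the MELAS or the Rieske mutant cell line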;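 note: z relative to plate mean and SD of compound and empty wells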). The following applies: low glucose. (Cellular ATP, detected with luciferase, serves as a proxy for viable cell number.)
Setting [8] is: MELAS cybrid survival, CellTiter-Glo 48 h, stronger effect = higher value.
The mark [9] stands for this setting: Rieske KO mouse fibroblast survival, CellTiter-Glo 72 h.

Cellular tumor antigen p53 (Homo sapiens), sequence (P04637 whole entry, looked up): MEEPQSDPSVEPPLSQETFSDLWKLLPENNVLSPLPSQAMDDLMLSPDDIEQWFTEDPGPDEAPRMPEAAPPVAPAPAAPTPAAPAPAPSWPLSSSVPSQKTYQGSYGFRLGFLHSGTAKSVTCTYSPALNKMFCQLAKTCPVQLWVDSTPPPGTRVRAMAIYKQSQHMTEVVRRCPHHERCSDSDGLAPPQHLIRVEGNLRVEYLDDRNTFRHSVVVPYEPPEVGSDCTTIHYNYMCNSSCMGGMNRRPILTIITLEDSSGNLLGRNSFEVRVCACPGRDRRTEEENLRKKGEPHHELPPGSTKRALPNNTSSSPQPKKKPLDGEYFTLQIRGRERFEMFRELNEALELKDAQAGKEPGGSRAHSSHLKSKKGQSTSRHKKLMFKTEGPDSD

In experiment [1], `COc1cc(N2CCN(C(C)C)CC2)ccc1Nc1nc(Nc2cccc(F)c2C(=O)O)c2cc[nH]c2n1` showed a liver cell % of control of 115%. Also, the parasite % of control in experiment [1] was 124% (inactive). Further, the percent of negative control (+Dex) in experiment [2] is 100% (inactive). For the same molecule, the z-score is -0.075 in experiment [2]; 1.24 (inactive) in experiment [3]; -0.341 (inactive) in experiment [4]; -0.385 (inactive) in experiment [7] (setting [8]); -0.236 in experiment [7] (setting [9]). In addition, the EGFP object count in experiment [5] came to 4. In experiment [5], the EGFP/DsRed ratio was 0.0569 (inactive). In addition, the fraction signal in experiment [6] is 0.0115 (inactive).
In experiment [1], `COc1cc(/C=N/Nc2ncnc3c2cnn3-c2ccccc2)ccc1O` had a liver cell % of control of 108%. Further, the parasite % of control in experiment [1] was 61% (inactive). Besides, in experiment [2], the percent of negative control (+Dex) was 92% (inactive). In addition, the z-score is 0.145 in experiment [2]; 0.145 (inactive) in experiment [3]; -0.075 (inactive) in experiment [4]; 1.22 (inactive) in experiment [7] (setting [8]); 0.165 in experiment [7] (setting [9]). The EGFP object count in experiment [5] stood at 4.5. Also, the EGFP/DsRed ratio in experiment [5] is 0.778 (inactive). Moreover, the fraction signal in experiment [6] was -0.007 (inactive).
For the molecule `CCn1c(-c2nonc2N)nc2cncc(C(=O)NCCNC)c21`, in experiment [1], the liver cell % of control worked out at 80.5%. The parasite % of control in experiment [1] is 190% (inactive). The percent of negative control (+Dex) in experiment [2] was 89% (inactive). In addition, the z-score was -0.865 in experiment [2]; 0.43 (inactive) in experiment [3]; -0.531 (inactive) in experiment [4]; 3 (active) in experiment [7] (setting [8]); 0.0886 in experiment [7] (setting [9]). The EGFP object count in experiment [5] amounted to 7. In addition, the EGFP/DsRed ratio in experiment [5] was 0.122 (inactive). Also, the fraction signal in experiment [6] was -0.011 (inactive).
Regarding `COc1cccc(-n2ncc3c(N/N=C/c4cccc(F)c4)ncnc32)c1`, the liver cell % of control in experiment [1] was 106%. For the same molecule, the parasite % of control in experiment [1] was 81% (inactive). Moreover, in experiment [2], the percent of negative control (+Dex) is 93.5% (inactive). Also, the z-score in experiment [2] was 0.615; in experiment [3], -0.05 (inactive); in experiment [4], -0.183 (inactive); in experiment [7] (setting [8]), 1.45 (inactive); in experiment [7] (setting [9]), -0.242. Further, the EGFP object count in experiment [5] is 5. The EGFP/DsRed ratio in experiment [5] was 0.0775 (inactive). Further, the fraction signal in experiment [6] is 0.0035 (inactive).
`CN1CCN(CCCNc2nc3ccc(Oc4ccc(NC(=O)Nc5cc(C(F)(F)F)ccc5F)cc4)cc3[nH]2)CC1` returned a liver cell % of control in experiment [1] of 95.2%. The parasite % of control in experiment [1] was 94.4% (inactive). In addition, the percent of negative control (+Dex) in experiment [2] is 97.5% (inactive). In addition, the z-score in experiment [2] was 0.025; in experiment [3], -0.94 (inactive); in experiment [4], 1.21 (inactive); in experiment [7] (setting [8]), -0.0444 (inactive); in experiment [7] (setting [9]), -0.286. In experiment [5], the EGFP object count was 3.5. Further, in experiment [5], the EGFP/DsRed ratio was 0.103 (inactive). The fraction signal in experiment [6] was -0.0045 (inactive).
`Clc1ccc(CNc2nccc(-c3cnn4ncccc34)n2)cc1` registered a liver cell % of control in experiment [1] of 78.2%. Moreover, in experiment [1], the parasite % of control is 176% (inactive). Besides, in experiment [2], the percent of negative control (+Dex) is 26.5% (active). In addition, the z-score in experiment [2] is -7.22; in experiment [3], 0.125 (inactive); in experiment [4] it was -1.14 (inactive); in experiment [7] (setting [8]), 0.484 (inactive); in experiment [7] (setting [9]), -0.266. Moreover, the EGFP object count in experiment [5] amounted to 1. The EGFP/DsRed ratio in experiment [5] was 0.0281 (inactive). Moreover, the fraction signal in experiment [6] was 0 (inactive).
On to `CS(=O)(=O)Nc1ccc(N=Cc2c(O)[nH]c3ccccc23)cc1`, for which the liver cell % of control in experiment [1] is 95.2%. In experiment [1], the parasite % of control was 107% (inactive). In addition, the percent of negative control (+Dex) in experiment [2] is 108% (inactive). In addition, the z-score in experiment [2] is 1.36; in experiment [3], 0.265 (inactive); in experiment [4] it was 2.34 (inactive); in experiment [7] (setting [8]), 1.4 (inactive); in experiment [7] (setting [9]), -0.36. In experiment [5], the EGFP object count stood at 4. Besides, the EGFP/DsRed ratio in experiment [5] was 0.123 (inactive). In addition, the fraction signal in experiment [6] was -0.0045 (inactive).
`COc1cc(Nc2ncc3c(C)nc(-c4cccc(Oc5ccccc5)c4)n3n2)cc(OC)c1OC`: the liver cell % of control in experiment [1] was determined as 92.5%. In addition, the parasite % of control in experiment [1] is 147% (inactive). The percent of negative control (+Dex) in experiment [2] was 77% (inactive). The z-score in experiment [2] is -1.34; in experiment [3], 0.075 (inactive); in experiment [4], -0.606 (inactive); in experiment [7] (setting [8]), 0.38 (inactive); in experiment [7] (setting [9]) it was 0.0156. In addition, the EGFP object count in experiment [5] amounted to 8.5. For the same molecule, the EGFP/DsRed ratio in experiment [5] was 0.0854 (inactive). Further, in experiment [6], the fraction signal was 0 (inactive).
With `CN(c1ccc(NC(=O)NCCN2CCOCC2)cc1)c1ccnc(Nc2ccc(CS(C)(=O)=O)cc2)n1`, in experiment [1], the liver cell % of control amounted to 99.9%. The parasite % of control in experiment [1] is 114% (inactive). For the same molecule, in experiment [2], the percent of negative control (+Dex) is 94% (inactive). Besides, the z-score in experiment [2] was -0.155; in experiment [3] it was 0.89 (inactive); in experiment [4], 2.96 (inactive); in experiment [7] (setting [8]) it was -0.011 (inactive); in experiment [7] (setting [9]) it was -0.139. For the same molecule, the EGFP object count in experiment [5] was 3. Moreover, in experiment [5], the EGFP/DsRed ratio was 0.184 (inactive). Also, the fraction signal in experiment [6] was -0.0035 (inactive).
Molecule `Cc1ccc2c(-c3ccnc(Nc4ccc5c(c4)OCCO5)n3)c(-c3ccc(C(F)(F)F)cc3)nn2n1` displayed a liver cell % of control in experiment [1] of 142%. For the same molecule, the parasite % of control in experiment [1] was 33.6% (inactive). Moreover, the percent of negative control (+Dex) in experiment [2] is 86% (inactive). The z-score in experiment [2] is -0.095; in experiment [3] it was -1.23 (inactive); in experiment [4], 0.821 (inactive); in experiment [7] (setting [8]), -0.379 (inactive); in experiment [7] (setting [9]), 0.474. For the same molecule, the EGFP object count in experiment [5] came to 1.5. Further, the EGFP/DsRed ratio in experiment [5] is 0.0121 (inactive). The fraction signal in experiment [6] was 0.002 (inactive).
`Fc1ccc(-c2nn3ccccc3c2-c2ccncc2)cc1`: the liver cell % of control in experiment [1] was found to be 99.4%. For the same molecule, the parasite % of control in experiment [1] was 91.2% (inactive). Besides, in experiment [2], the percent of negative control (+Dex) was 90% (inactive). Moreover, the z-score was 0.26 in experiment [2]; -0.5 (inactive) in experiment [3]; -0.011 (inactive) in experiment [4]; 0.183 (inactive) in experiment [7] (setting [8]); -0.338 in experiment [7] (setting [9]). Besides, the EGFP object count in experiment [5] turned out to be 4.5. The EGFP/DsRed ratio in experiment [5] is 0.0996 (inactive). The fraction signal in experiment [6] was 0.0045 (inactive).
